Laboratory results from PubChem BioAssay (Tox21).
Values joined by “and” are separate entries in the source; they are usually repeats but may differ in a detail not shown here. Identical values can stand only once. Records with an inconclusive call do not appear. A call without a number means that no potency is given here. Active and inactive are the calls of the source. Calls come from the whole dose curve; as a rule, active = well fitted cell-killing curve with a large enough effect in the repeat runs; inconclusive = weak or mixed curves, or effect the other way; inactive = flat fitted curve, though single readings scatter.

test: qHTS assay to identify small molecule antagonists of the estrogen receptor alpha (ER-alpha) signaling pathway using the BG1 cell line in the presence of 0.1 nM 17-beta-estradiol - cell viability counter screen (AID 1259241); settings: VM7Luc4E2 (BG1) viability, CellTiter-Fluor protease, 22 h, 0.1 nM estradiol agonist added; series mostly up to 92.4 µM; note: nearly all actives have a fitted effect of over 40% in size
Description: National Center for Advancing Translational Sciences [NCATS]
NIH Chemical Genomics Center [NCGC]
U.S. Environmental Protection Agency [EPA]
National Institutes of Environmental Health Sciences [NIEHS]
National Toxicology Program [NTP]
U.S. Food and Drug Administration [FDA]
Estrogen receptor (ER), a member of the nuclear hormone receptor plays an important role in development, metabolic homeostasis and reproduction. Two subtypes of ER, ER-alpha and ER-beta, have similar expression patterns with some uniqueness in both types. Endocrine disrupting chemicals (EDCs) and their interactions with steroid hormone receptors like ER causes disruption of normal endocrine function. Therefore, it is important to understand the effect of environmental chemicals in ER signaling pathway. For identifying ER antagonists, VM7Luc4E2 cell line was used to screen against Tox21 compound libraries.
VM7Luc4E2 cell line (provided by Denison MS, University of California) endogenously express full-length ER-alpha and is stably transfected with a plasmid containing four estrogen responsive elements (ERE) upstream of a luciferase reporter gene. The current screening for identification of ER-alpha inhibitors against Tox21 compound libraries used lower concentration (0.1 nM) of 17beta-Estradiol as a stimulator. The cytotoxicity of the Tox21 compound libraries against VM7Luc4E2 cell line was tested by measuring live-cell protease activity using CellTiter-Fluor assay in the same wells.
Tox21 Assay Protocol Summary:
VM7Luc4E2 cells were cultured in phenol red free assay medium containing 10% charcoal stripped FBS for 5 days prior to the assay. The cells were dispensed at 4,000 cells/well in 4 uL of assay medium into white wall/solid-bottom 1536-well plates (Corning Life Sciences, Corning, NY) using a Multidrop Combi (ThermoFisher Scientific, Waltham, MA) dispenser. After the assay plates were incubated at 37C and 5% CO2 for 24 hr, 23 nL of compounds dissolved in DMSO, positive controls or DMSO only was transferred to the assay plates by a Pintool station (Kalypsys, San Diego, CA). The transfer of compounds was followed by the addition of 1 uL of 0.1 nM (final concentration) agonist (17beta-Estradiol)/assay medium using a Flying Reagent Dispenser (FRD, Aurora Discovery, San Diego, CA). The plates were incubated at 37C and 5% CO2 for 22 hr. For cytotoxicity assay, 1 uL of CellTiter-Fluor reagent (Promega Corporation, Madison, WI) was added to each well using the FRD and after 30 min incubation at 37C and 5% CO2, The fluorescence intensity was measured using ViewLux plate reader (PerkinElmer, Shelton, CT).
Potency is the fitted concentration of half-maximal effect.

SMILES | Potency
O=[N+]([O-])c1ccc(Cl)c([N+](=O)[O-])c1 | 27.7 µM (active) and 54.5 µM (active)
CCC1(c2ccc(N)cc2)CCC(=O)NC1=O (stereo not given) | inactive
c1ccc2c(c1)Nc1ccccc1S2 | inactive
NC(=O)CN1CCCC1=O | inactive
CC(C)(c1ccccc1)c1ccc(O)c(C(C)(C)c2ccccc2)c1 | 61.1 µM (active)
COP(=O)(NC(C)=O)SC (stereo not given) | inactive
Clc1ccc(C(Cl)(Cl)Cl)cc1 | inactive
CCOP(=S)(OCC)SCn1c(=O)oc2cc(Cl)ccc21 | inactive
NN=C(N)N | inactive
CC(C)Nc1nc(Cl)nc(NC(C)C)n1 | inactive
CCOS(=O)(=O)OCC | inactive
CCNc1nc(Cl)nc(NC(C)(C)C#N)n1 | inactive
Cc1ccc([N+](=O)[O-])cc1 | inactive
Cc1ccc(N=CN(C)C=Nc2ccc(C)cc2C)c(C)c1 | inactive
Clc1ccccc1-c1nnc(-c2ccccc2Cl)nn1 | inactive
CC(C)=CC1C(C(=O)OCN2C(=O)C3=C(CCCC3)C2=O)C1(C)C (stereo not given) | inactive
CC(C)=CC1C(C(=O)OCc2cccc(Oc3ccccc3)c2)C1(C)C (stereo not given) | inactive
CC(C)(c1ccccc1)c1ccc(O)cc1 | inactive
Nc1ccc2ccccc2c1 | inactive
Clc1cccc(Cl)c1 | inactive

SMILES | Potency
COP(=S)(OC)Oc1ccc(Sc2ccc(OP(=S)(OC)OC)cc2)cc1 | inactive
Oc1ccc(Cl)cc1Cl | inactive
CC(C)COC(=O)c1ccccc1C(=O)OCC(C)C | inactive
CC(C)CON=O | inactive
CCCCSP(=O)(SCCCC)SCCCC | inactive
ClCc1ccccn1 | inactive
Cc1cccc(N=Nc2ccc(N(C)C)cc2)c1 | 27.3 µM (active)
C[N+](C)(C)C | inactive
CC(O)CN(CC(C)O)CC(C)O (stereo not given) | inactive
COc1ccc(CO)cc1 | inactive
CN(C)c1ccccc1 | inactive
O=C1C(Cl)=C(Cl)C(=O)c2ccccc21 | 24.4 µM (active)
CCCCOCC1CO1 (stereo not given) | inactive
CN(C)P(=O)(N(C)C)N(C)C | inactive
O=S(=O)(O)C(F)(F)C(F)(F)C(F)(F)C(F)(F)C(F)(F)C(F)(F)C(F)(F)C(F)(F)F | inactive
C=CC(Cl)CCl (stereo not given) | inactive
CCN(CC)C(=O)C(C)Oc1cccc2ccccc12 (stereo not given) | inactive
CS(=O)(=O)NC(=O)c1cc(Oc2ccc(C(F)(F)F)cc2Cl)ccc1[N+](=O)[O-] | inactive
CCCCOCCOC(C)=O | inactive
CC1(C)Cc2cccc(O)c2O1 | inactive
